Results filed as inconclusive are left out. Where a call stands in place of a potency, no number is given. Active and inactive are the calls of the source. The call rests on the fitted dose curve; in most records, active means well fitted inhibition curve with a large enough effect; inconclusive means small, poorly fitted or top-dose-only effect; inactive means no such curve, though single readings can be large or run the other way.
Target: N-terminal Xaa-Pro-Lys N-methyltransferase 1 (Homo sapiens) (UniProt Q9BV86)
Experiment: qHTS Assay for Inhibitors of N-terminal methyltransferase 1 (NTMT1): MTaseGlo Confirmatory Screen, Round 2
Conditions: NTMT1 enzyme, MTase-Glo SAH luminescence; series mostly up to 57.4 µM
Outline: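 Luminescent MTase-Glo readout of SAH formed in 30 min at RT by 125 nM NTMT1, 100 µM SAM and 1 µM SPKRIA substrate, after ~15 min compound preincubation. Percent inhibition versus no-enzyme and DMSO controls was Hill-fitted.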
Potency means the concentration at half of the fitted maximal effect.

Chain of N-terminal Xaa-Pro-Lys N-methyltransferase 1 (Homo sapiens) (Q9BV86 whole entry, looked up): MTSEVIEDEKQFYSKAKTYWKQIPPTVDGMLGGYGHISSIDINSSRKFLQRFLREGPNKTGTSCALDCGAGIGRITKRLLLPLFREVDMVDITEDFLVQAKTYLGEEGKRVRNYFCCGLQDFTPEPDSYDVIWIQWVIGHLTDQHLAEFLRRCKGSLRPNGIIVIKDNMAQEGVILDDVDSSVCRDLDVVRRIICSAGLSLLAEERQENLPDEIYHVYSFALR

`N#C/C(=C\c1ccc(O)c(O)c1)C(=O)Nc1ccccc1` was tested. Which Potency did it give?
The Potency was “inactive”.

Which Potency does the source give for `O=C(/C=C/c1ccc(O)cc1)c1ccc(O)cc1O` here?
The Potency was “inactive”.

Which Potency does the source give for `Nc1ncnc2c1ncn2[C@H]1O[C@@H](CNS(=O)(=O)NC(=O)c2cccc(-c3noc(-c4ccccc4F)n3)c2)[C@H](O)[C@@H]1O` here?
The Potency was 2 µM (active).

With `CCCCCCCCCCCCCCCCCC(=O)OC(CC(=O)O)C[N+](C)(C)C` (centres undefined) as the compound, how does the Potency read?
The Potency was “inactive”.

With `C#CCN(C)CCCOc1ccc(Cl)cc1Cl` as the compound, how does the Potency read?
Its Potency is “inactive”.

`Cc1cc2nc3c(=O)[nH]c(=O)nc-3n(C[C@H](O)[C@H](O)[C@H](O)COP(=O)(O)OP(=O)(O)OC[C@H]3O[C@@H](n4cnc5c(N)ncnc54)[C@H](O)[C@H]3O)c2cc1C` was tested. Which Potency did it give?
Its Potency is “inactive”.

With `Nc1ncnc2c1ncn2[C@@H]1O[C@H](COP(=O)(O)OP(=O)(O)OC[C@H]2OC(O)[C@H](O)[C@@H]2O)[C@@H](O)[C@H]1O` (some centres undefined) as the compound, how does the Potency read?
The Potency was “inactive”.

`Nc1c(S(=O)(=O)O)cc(Nc2ccc(Nc3nc(Cl)nc(Nc4ccc(S(=O)(=O)O)cc4)n3)c(S(=O)(=O)O)c2)c2c1C(=O)c1ccccc1C2=O` was tested. Which Potency did it give?
Its Potency is 31.6 µM (active).

With `COc1cccc(OC)c1OCCNCC1CSc2ccccc2O1` (centres undefined) as the compound, how does the Potency read?
The Potency was “inactive”.

`NC[C@@H]1O[C@H](C23CC4CC(CC(C4)C2)C3)Cc2c1ccc(O)c2O` was tested. Which Potency did it give?
The Potency was “inactive”.

`O=C(N[C@@H](Cc1ccccc1)C(=O)CCl)OCc1ccccc1` was tested. Which Potency did it give?
The Potency was “inactive”.

For `CN(C)CCCN1c2ccccc2Sc2ccccc21`, which Potency is on record?
Its Potency is “inactive”.

With `Nc1nc(=S)c2ncn([C@H]3O[C@@H](CO)[C@@H](O)[C@@H]3O)c2[nH]1` as the compound, how does the Potency read?
Its Potency is “inactive”.

Which Potency does the source give for `OCC1OC(n2cnc3c(=S)nc[nH]c32)C(O)C1O` (centres undefined) here?
The Potency was “inactive”.
